# PubChem BioAssay (NCATS)
# Results filed as inconclusive are left out. A call without a number means that no potency is given here. Active and inactive are the calls of the source. Calls follow the shape of the dose curve; as a rule, active = well fitted curve in the direction sought with a large enough effect; inconclusive = small, poorly fitted or top-dose-only effect, or another doubt; inactive = no such curve, though single readings can be large; an effect the other way counts as inactive or inconclusive.
# What was measured:
# [1] = qHTS of pediatric cancer cell lines to identify multiple opportunities for drug repurposing: Primary screen for TC32 cells (AID 1347089); also: nearly all actives have a fitted effect of over 60% in size
# Procedure, shortened: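 Luminescent CellTiter-Glo read-out of metabolically active TC32 cells after 48 h compound exposure. Primary: MIPE 11-point, 0.78 nM–46 µM; NPC 8-point, 0.59 nM–46 µM. Confirmatory: 11-point dilutions.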
# [2] = qHTS of pediatric cancer cell lines to identify multiple opportunities for drug repurposing: Primary screen for DAOY cells (AID 1347090); also: series mostly up to about 46 µM; nearly all actives have a fitted effect of over 55% in size
# Procedure, shortened: (§1)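 Cell viability, CellTiter-Glo luminescence; 500-1,000 cells/well, 8- or 11-point titration, 48 h compound exposure at 37 degrees C, 5% CO2. Controls: DMSO neutral, bortezomib 2.3 µM final as positive.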
# [3] = qHTS of pediatric cancer cell lines to identify multiple opportunities for drug repurposing: Primary screen for SJ-GBM2 cells (AID 1347091); also: potency is read from the fitted curve at half-maximal effect
# Procedure, shortened: as §1
# [4] = qHTS of pediatric cancer cell lines to identify multiple opportunities for drug repurposing: Primary screen for A673 cells (AID 1347092); also: nearly all actives have a fitted effect of over 45% in size
# Procedure, shortened: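 A673 cells (500-1,000 cells/well in growth media) were pre-incubated 5 h at 37 degrees C, then exposed to compounds for 48 h. Viability was read as CellTiter-Glo luminescence; concentration-response curves came directly from the primary screen.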
# [5] = qHTS of pediatric cancer cell lines to identify multiple opportunities for drug repurposing: Primary screen for SK-N-MC cells (AID 1347093); also: series mostly up to about 46 µM
# Procedure, shortened: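 Metabolically active cells were quantified by ATP-dependent luminescence (CellTiter-Glo, 15 min at room temperature) following 48 h treatment. Cells had been plated at 500-1,000 per well and settled for 5 h beforehand.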
# [6] = qHTS of pediatric cancer cell lines to identify multiple opportunities for drug repurposing: Primary screen for BT-37 cells (AID 1347094); also: potency is read from the fitted curve at half-maximal effect
# Procedure, shortened: (§2)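 Quantitative HTS format: each compound titrated (MIPE 11 points from 0.78 nM, NPC 8 points from 0.59 nM) onto cells plated 5 hours earlier. After 48 h at 37 degrees C, CellTiter-Glo luminescence was recorded.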
# [7] = qHTS of pediatric cancer cell lines to identify multiple opportunities for drug repurposing: Primary screen for U-2 OS cells (AID 1347096); also: nearly all actives have a fitted effect of over 50% in size
# Procedure, shortened: (§3)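 Cells (500-1,000/well) rested 5 h, then received compounds for 48 h; metabolically active cells were measured by CellTiter-Glo luminescence. Final concentrations spanned up to 46 µM (MIPE, 11-point) or 0.59 nM-46 µM (NPC, 8-point) in primary screens, 11-point in follow-ups.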
# [8] = qHTS of pediatric cancer cell lines to identify multiple opportunities for drug repurposing: Primary screen for Saos-2 cells (AID 1347097); also: nearly all actives have a fitted effect of over 40% in size
# Procedure, shortened: as §2
# [9] = qHTS of pediatric cancer cell lines to identify multiple opportunities for drug repurposing: Primary screen for NB1643 cells (AID 1347099); also: nearly all actives have a fitted effect of over 50% in size; also: potency is read from the fitted curve at half-maximal effect
# Procedure, shortened: as §2
# [10] = qHTS of pediatric cancer cell lines to identify multiple opportunities for drug repurposing: Primary screen for LAN-5 cells (AID 1347100)
# Procedure, shortened: as §3
# [11] = qHTS of pediatric cancer cell lines to identify multiple opportunities for drug repurposing: Primary screen for RD cells (AID 1347104); also: nearly all actives have a fitted effect of over 55% in size
# Procedure, shortened: as §2
# [12] = qHTS of pediatric cancer cell lines to identify multiple opportunities for drug repurposing: Primary screen for NB-EBc1 cells (AID 1347095)
# Procedure, shortened: as §2
# [13] = qHTS of pediatric cancer cell lines to identify multiple opportunities for drug repurposing: Primary screen for SK-N-SH cells (AID 1347098); also: nearly all actives have a fitted effect of over 65% in size
# Procedure, shortened: as §3
# [14] = qHTS of pediatric cancer cell lines to identify multiple opportunities for drug repurposing: Primary screen for BT-12 cells (AID 1347101); also: nearly all actives have a fitted effect of over 25% in size
# Procedure, shortened: as §3
# [15] = qHTS of pediatric cancer cell lines to identify multiple opportunities for drug repurposing: Primary screen for Rh18 cells (AID 1347102); also: nearly all actives have a fitted effect of over 65% in size
# Procedure, shortened: as §3
# [16] = qHTS of pediatric cancer cell lines to identify multiple opportunities for drug repurposing: Primary screen for OHS-50 cells (AID 1347103); also: nearly all actives have a fitted effect of over 40% in size; also: potency is read from the fitted curve at half-maximal effect
# Procedure, shortened: as §3
Structure (SMILES),Potency [1],Potency [2],Potency [3],Potency [4],Potency [5],Potency [6],Potency [7],Potency [8],Potency [9],Potency [10],Potency [11],Potency [12],Potency [13],Potency [14],Potency [15],Potency [16]
O=C(COc1ccc(Cl)cc1)N1CCN(Cc2ccc3c(c2)OCO3)CC1,inactive,inactive,inactive,inactive,inactive,inactive,inactive,inactive,inactive,inactive,inactive,,,,,
NCCc1ccn[nH]1,inactive,inactive,inactive,inactive,,inactive,inactive,inactive,inactive,inactive,inactive,inactive,inactive,inactive,inactive,inactive
Cc1c(C(N)=O)cc([N+](=O)[O-])cc1[N+](=O)[O-],inactive,inactive,inactive,inactive,,inactive,inactive,inactive,inactive,inactive,inactive,inactive,,inactive,inactive,inactive
CC(C)COC(=O)c1ccc(N)cc1,inactive,inactive,inactive,inactive,,inactive,inactive,inactive,inactive,inactive,inactive,inactive,,inactive,inactive,
CCC(=O)c1c(O)cc(O)cc1O,inactive,inactive,inactive,inactive,,inactive,inactive,inactive,inactive,inactive,inactive,inactive,inactive,inactive,,inactive
CCOc1ccc(NC(=O)CC(C)O)cc1 (stereo unspecified),inactive,inactive,inactive,inactive,inactive,inactive,inactive,,inactive,inactive,inactive,,inactive,inactive,inactive,inactive
CCC(C(=O)OCCN(CC)CC)c1ccccc1 (stereo unspecified),inactive,inactive,inactive,inactive,,inactive,,inactive,inactive,inactive,inactive,,inactive,inactive,inactive,
OC[C@@H](O)[C@@H](O[C@@H]1O[C@H](CO)[C@H](O)[C@H](O)[C@H]1O)[C@H](O)[C@@H](O)CO,inactive,inactive,inactive,inactive,,inactive,inactive,inactive,inactive,inactive,inactive,,inactive,inactive,inactive,
CCCCOc1ccc(OCCCN2CCOCC2)cc1,inactive,inactive,inactive,inactive,inactive,inactive,inactive,inactive,inactive,,inactive,,inactive,,inactive,
CC(O)(P(=O)(O)O)P(=O)(O)O,inactive,inactive,inactive,inactive,,inactive,inactive,inactive,inactive,inactive,inactive,inactive,inactive,inactive,inactive,inactive
O=C(CCCN1CCC(O)(c2ccc(Br)cc2)CC1)c1ccc(F)cc1,inactive,inactive,21.1 µM (active),inactive,inactive,0.001 µM (active),inactive,inactive,0.0237 µM (active),inactive,inactive,,inactive,inactive,,
CCOC(=O)/C=C(C)/C=C/C=C(C)/C=C/c1c(C)cc(OC)c(C)c1C,inactive,inactive,inactive,inactive,,inactive,inactive,inactive,inactive,inactive,inactive,inactive,inactive,,inactive,24.6 µM (active)
C#C[C@]1(O)CC[C@H]2[C@@H]3CCC4=CC(=O)CC[C@@H]4[C@H]3CC[C@@]21C,inactive,inactive,inactive,inactive,inactive,inactive,inactive,inactive,inactive,inactive,inactive,,,inactive,,inactive
CC(Cc1ccccc1)(NC(=O)CN)c1ccccc1 (stereo unspecified),inactive,inactive,inactive,inactive,inactive,inactive,inactive,inactive,inactive,inactive,inactive,,inactive,inactive,inactive,
Cc1ccc(Nc2c(F)cccc2Cl)c(CC(=O)O)c1,inactive,inactive,inactive,inactive,,inactive,inactive,inactive,inactive,inactive,inactive,,inactive,inactive,,inactive
C[C@@H]1C[C@H]2[C@@H]3CCC4=CC(=O)C=C[C@]4(C)[C@@]3(F)[C@@H](O)C[C@]2(C)[C@H]1C(=O)CO,inactive,inactive,inactive,inactive,,inactive,inactive,inactive,inactive,inactive,inactive,inactive,inactive,inactive,,
Cc1cc(O)c(C(C)C)cc1Cl,inactive,inactive,inactive,inactive,inactive,inactive,inactive,,inactive,inactive,inactive,,inactive,inactive,,
CC(=O)OCC(=O)[C@@]1(O)[C@H](C)C[C@H]2[C@@H]3CCC4=CC(=O)C=C[C@]4(C)[C@@]3(F)[C@@H](O)C[C@@]21C,inactive,inactive,inactive,inactive,,inactive,inactive,inactive,inactive,inactive,inactive,inactive,inactive,inactive,inactive,inactive
CCN(CC)C(=O)/C(C#N)=C/c1cc(O)c(O)c([N+](=O)[O-])c1,inactive,inactive,inactive,inactive,inactive,,inactive,inactive,inactive,,inactive,,inactive,,inactive,
